Measurements reported in the supplement of paper PMC11732987, “Enantioselective OTUD7B fragment discovery through chemoproteomics screening and high-throughput optimisation” (Communications Chemistry, 2025).

How the values were obtained:
Experiment in all cases: log2 ratio of Biotin-Ahx-Ub-VS probe labelling (fragment/DMSO); higher = less target engagement (more negative = stronger competition), active = hit call of the paper (q ≤ 0.05, log2 ratio ≤ -1)
Settings in all cases: compound concentration: 200 uM; treatment time: 3 h
USP34 = USP34 (UniProt Q70CQ2)
How it was run: (§1)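 HEK293T lysate (495 µg per sample, in Tris/CHAPS/IGEPAL buffer with protease inhibitors) was treated in triplicate with fragment at 200 µM or with DMSO for 3 h. It was then treated with Biotin-Ahx-Ub-VS (0.5 µM final) for 1 h. Labelled DUBs were NeutrAvidin-enriched, digested with LysC and trypsin, and run by diaPASEF LC-MS/MS. Spectronaut label-free quantities were global-median-normalised. Values are average log2 ratios fragment/DMSO by unpaired t-test, using proteins with ≥2 unique peptides.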

USP36 = target: T1, USP36 (UniProt Q9P275)
T1 sequence (whole entry): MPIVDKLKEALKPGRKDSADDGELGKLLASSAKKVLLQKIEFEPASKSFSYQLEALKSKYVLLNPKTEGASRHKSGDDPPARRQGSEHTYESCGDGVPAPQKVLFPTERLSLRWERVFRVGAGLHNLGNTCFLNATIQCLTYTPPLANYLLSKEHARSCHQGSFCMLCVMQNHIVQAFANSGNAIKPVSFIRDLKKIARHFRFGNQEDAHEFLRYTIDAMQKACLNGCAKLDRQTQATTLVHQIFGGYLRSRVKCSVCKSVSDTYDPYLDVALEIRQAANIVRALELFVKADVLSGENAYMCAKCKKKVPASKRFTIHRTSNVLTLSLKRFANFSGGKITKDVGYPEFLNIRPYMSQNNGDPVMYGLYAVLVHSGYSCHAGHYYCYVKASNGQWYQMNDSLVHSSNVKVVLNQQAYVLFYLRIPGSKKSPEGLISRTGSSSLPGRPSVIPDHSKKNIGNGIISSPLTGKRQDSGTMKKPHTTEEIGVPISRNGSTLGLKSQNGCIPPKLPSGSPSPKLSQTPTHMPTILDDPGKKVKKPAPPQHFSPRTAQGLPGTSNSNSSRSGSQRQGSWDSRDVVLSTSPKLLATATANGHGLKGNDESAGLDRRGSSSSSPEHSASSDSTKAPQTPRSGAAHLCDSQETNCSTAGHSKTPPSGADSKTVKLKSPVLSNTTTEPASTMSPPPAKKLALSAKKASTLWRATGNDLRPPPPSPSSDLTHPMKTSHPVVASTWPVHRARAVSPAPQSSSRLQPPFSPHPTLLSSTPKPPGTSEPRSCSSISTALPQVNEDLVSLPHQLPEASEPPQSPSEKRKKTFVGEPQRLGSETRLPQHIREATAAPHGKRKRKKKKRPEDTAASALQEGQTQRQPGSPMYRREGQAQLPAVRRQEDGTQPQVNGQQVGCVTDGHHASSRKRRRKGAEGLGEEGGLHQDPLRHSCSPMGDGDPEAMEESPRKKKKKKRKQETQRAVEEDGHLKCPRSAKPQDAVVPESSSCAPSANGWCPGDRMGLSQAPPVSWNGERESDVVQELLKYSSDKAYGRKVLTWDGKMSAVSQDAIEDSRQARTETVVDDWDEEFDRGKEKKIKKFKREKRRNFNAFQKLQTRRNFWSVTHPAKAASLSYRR
How it was run: as §1

USP38 = target: T2, USP38 (UniProt Q8NB14)
T2 sequence (whole entry): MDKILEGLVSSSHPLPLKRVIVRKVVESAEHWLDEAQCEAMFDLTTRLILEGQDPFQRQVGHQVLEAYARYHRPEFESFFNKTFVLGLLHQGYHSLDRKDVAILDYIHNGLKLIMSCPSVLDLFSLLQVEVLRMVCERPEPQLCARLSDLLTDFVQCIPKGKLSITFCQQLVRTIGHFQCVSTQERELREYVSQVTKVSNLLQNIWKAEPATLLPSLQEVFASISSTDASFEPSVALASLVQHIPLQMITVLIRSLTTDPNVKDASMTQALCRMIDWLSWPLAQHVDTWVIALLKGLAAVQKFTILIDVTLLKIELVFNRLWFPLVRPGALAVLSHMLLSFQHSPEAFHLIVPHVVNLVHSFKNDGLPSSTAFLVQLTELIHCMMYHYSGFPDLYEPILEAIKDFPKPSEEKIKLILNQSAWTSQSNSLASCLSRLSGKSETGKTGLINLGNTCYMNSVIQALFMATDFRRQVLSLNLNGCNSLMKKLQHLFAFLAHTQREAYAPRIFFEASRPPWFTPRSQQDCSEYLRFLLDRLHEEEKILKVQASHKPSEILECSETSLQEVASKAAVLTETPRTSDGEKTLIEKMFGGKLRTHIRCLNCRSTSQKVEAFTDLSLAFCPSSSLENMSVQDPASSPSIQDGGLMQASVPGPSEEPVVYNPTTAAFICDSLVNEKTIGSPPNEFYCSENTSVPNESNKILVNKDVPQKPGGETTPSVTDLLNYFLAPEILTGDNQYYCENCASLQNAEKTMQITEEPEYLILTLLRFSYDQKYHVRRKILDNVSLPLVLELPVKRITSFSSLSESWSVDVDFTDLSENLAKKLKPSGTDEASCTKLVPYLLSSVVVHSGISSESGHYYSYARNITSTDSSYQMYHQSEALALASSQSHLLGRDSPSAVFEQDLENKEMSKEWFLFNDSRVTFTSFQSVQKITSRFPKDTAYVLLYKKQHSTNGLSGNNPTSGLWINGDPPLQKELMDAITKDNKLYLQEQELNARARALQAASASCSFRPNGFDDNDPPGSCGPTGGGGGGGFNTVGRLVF
How it was run: as §1

USP39 = target: T3, USP39 (UniProt Q53GS9)
T3 sequence (whole entry): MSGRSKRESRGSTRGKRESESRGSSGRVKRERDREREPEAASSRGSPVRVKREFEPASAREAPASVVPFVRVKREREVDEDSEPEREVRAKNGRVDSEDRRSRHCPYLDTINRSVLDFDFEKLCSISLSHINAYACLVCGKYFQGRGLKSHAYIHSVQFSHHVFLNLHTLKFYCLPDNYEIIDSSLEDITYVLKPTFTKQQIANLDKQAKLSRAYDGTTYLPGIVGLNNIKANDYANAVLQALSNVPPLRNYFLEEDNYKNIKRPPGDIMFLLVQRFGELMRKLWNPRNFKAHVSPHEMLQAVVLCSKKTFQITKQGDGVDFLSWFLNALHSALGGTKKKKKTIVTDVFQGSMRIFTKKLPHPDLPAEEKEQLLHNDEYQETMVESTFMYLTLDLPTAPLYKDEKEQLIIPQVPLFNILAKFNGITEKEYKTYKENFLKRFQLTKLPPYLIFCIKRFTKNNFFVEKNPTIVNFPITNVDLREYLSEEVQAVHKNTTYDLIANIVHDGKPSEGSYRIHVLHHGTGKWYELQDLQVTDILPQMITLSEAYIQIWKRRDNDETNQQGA
How it was run: as §1

USP4 = target: T4, USP4 (UniProt Q13107)
T4 sequence (whole entry): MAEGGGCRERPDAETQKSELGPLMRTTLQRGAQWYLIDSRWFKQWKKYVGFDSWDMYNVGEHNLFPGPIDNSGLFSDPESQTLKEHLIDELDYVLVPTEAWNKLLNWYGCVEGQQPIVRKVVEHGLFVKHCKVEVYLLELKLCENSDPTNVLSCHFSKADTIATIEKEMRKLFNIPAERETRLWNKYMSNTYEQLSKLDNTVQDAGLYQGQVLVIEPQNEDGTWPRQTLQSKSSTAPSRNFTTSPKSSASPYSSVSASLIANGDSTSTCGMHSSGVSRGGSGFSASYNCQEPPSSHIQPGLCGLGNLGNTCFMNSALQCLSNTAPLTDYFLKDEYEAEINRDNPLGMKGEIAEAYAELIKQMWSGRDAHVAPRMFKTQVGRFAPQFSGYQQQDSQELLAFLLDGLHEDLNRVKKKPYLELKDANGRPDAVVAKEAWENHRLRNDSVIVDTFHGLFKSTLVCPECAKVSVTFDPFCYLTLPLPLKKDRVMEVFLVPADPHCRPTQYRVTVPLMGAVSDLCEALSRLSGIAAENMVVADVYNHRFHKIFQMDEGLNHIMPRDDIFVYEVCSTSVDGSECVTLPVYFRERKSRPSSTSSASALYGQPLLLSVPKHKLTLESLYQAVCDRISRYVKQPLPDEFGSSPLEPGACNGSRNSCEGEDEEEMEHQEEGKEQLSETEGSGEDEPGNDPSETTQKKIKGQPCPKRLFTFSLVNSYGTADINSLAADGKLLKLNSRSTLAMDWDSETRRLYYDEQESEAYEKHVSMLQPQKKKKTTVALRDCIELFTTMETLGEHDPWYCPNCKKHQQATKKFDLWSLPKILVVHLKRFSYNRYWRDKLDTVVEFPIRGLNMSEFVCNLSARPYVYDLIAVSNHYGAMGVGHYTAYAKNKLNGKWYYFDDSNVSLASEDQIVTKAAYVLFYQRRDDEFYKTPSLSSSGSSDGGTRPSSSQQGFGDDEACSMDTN
How it was run: as §1

Measured: log2 ratio of Biotin-Ahx-Ub-VS probe labelling

Chain of USP34 (Q70CQ2 whole entry, the tested form may be a part): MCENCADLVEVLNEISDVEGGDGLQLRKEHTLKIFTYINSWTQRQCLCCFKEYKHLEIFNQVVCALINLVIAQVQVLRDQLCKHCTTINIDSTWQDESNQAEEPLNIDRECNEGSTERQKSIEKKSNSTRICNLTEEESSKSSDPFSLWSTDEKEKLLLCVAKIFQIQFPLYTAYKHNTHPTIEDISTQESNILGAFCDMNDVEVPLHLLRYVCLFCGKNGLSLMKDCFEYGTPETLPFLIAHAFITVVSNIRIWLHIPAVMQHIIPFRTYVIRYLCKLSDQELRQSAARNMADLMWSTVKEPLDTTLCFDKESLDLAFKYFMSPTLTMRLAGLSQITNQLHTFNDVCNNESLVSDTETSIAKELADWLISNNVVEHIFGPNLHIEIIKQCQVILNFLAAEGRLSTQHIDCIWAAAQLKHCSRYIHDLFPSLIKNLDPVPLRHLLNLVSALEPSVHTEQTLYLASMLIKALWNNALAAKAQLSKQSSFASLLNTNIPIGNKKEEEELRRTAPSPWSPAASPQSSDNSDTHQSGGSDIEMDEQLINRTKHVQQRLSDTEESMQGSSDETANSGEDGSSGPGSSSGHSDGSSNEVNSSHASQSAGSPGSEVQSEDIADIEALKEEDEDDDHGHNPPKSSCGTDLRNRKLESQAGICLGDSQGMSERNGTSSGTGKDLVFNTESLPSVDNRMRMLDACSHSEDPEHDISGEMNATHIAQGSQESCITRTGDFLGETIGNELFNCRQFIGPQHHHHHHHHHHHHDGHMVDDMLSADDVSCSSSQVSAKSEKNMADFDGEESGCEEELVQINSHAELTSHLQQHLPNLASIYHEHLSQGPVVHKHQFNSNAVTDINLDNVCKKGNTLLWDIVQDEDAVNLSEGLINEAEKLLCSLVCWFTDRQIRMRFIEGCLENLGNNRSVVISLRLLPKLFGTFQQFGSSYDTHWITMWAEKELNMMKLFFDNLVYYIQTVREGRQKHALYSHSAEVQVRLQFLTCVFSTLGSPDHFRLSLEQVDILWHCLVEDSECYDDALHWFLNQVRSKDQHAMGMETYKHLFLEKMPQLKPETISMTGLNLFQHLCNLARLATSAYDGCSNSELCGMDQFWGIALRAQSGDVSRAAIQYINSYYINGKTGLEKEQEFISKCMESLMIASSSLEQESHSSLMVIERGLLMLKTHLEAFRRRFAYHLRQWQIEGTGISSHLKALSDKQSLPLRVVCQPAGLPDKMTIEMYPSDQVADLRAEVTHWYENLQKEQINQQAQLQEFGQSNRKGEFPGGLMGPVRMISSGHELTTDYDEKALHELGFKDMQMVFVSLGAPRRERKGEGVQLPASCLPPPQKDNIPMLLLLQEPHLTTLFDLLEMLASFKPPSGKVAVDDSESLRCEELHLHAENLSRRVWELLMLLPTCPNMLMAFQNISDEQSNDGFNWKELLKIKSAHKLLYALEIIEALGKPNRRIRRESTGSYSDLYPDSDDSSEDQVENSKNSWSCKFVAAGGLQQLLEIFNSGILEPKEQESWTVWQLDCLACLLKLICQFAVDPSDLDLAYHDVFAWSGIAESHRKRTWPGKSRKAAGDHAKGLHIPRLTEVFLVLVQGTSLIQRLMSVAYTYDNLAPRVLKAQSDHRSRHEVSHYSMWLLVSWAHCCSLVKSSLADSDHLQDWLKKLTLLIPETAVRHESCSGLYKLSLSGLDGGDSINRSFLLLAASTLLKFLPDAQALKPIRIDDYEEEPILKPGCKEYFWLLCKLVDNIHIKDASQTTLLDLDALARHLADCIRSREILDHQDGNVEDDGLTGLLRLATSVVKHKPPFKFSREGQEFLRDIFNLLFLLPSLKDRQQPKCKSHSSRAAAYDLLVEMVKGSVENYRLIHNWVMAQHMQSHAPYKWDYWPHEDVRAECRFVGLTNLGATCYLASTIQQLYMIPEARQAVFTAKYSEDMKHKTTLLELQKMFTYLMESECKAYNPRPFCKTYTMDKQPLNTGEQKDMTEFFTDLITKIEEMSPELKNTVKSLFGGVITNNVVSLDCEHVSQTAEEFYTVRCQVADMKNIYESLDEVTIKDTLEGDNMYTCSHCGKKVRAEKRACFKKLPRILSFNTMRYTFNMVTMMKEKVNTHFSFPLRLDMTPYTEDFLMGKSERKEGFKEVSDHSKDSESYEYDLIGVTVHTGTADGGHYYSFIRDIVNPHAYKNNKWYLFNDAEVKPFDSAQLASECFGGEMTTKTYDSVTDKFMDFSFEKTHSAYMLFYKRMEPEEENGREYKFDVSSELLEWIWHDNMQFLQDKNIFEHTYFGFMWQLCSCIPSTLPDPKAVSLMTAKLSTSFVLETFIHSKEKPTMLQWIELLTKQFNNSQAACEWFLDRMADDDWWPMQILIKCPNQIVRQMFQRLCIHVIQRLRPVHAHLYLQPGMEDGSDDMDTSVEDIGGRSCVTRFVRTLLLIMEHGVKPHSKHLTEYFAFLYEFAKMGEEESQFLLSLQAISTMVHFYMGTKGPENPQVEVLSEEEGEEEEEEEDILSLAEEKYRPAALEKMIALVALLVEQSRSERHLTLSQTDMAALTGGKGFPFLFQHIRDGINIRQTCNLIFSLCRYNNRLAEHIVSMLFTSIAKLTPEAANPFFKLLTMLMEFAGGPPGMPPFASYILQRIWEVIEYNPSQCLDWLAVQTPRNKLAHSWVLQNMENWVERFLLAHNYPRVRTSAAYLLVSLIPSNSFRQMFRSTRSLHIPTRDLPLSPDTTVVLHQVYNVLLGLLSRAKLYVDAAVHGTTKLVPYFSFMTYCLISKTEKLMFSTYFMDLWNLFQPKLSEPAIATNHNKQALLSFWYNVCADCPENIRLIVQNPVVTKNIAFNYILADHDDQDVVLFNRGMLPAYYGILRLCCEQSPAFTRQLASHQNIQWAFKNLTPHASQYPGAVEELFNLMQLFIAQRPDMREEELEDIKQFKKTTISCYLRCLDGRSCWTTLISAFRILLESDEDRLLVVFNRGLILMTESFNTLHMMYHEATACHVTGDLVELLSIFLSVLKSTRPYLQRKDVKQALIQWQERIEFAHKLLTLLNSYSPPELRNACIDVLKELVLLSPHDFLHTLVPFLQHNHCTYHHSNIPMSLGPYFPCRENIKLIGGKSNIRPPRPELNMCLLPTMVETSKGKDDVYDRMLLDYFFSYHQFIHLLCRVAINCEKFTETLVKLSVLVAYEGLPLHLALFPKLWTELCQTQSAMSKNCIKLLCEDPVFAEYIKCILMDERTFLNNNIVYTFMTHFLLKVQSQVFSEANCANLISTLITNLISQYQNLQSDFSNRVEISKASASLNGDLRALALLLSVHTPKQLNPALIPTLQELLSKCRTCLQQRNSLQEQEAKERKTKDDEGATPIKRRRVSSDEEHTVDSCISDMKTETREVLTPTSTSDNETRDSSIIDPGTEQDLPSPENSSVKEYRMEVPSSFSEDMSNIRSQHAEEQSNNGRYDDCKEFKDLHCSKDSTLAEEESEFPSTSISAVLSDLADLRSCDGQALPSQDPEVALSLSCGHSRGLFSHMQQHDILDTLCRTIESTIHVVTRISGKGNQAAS

NC(=O)C1CCCCN1C(=O)CCl (stereo not given)
inactive: USP34 -0.0479 | USP36 -0.322 | USP38 0.0849 | USP39 0.0987 | USP4 -0.0651
